Assay [1] has as its system PRMT1 (protein arginine N-methyltransferase 1). Nature of the assay: PRMT1 binders on small-molecule microarrays, primary screen, biochemical, small-molecule microarray, 635 nm fluorescence (AID 1088).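 Further: binding of Prmt1 protein to compounds spotted on small-molecule microarray slides.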 The settings on record: small-molecule microarray binding, higher = more signal.
Assay [2] in a line: yeast growth modulation, basal conditions, primary screen, YJM789 clinical isolate, OD600, 24 h (AID 1089).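 Further: growth of clinical yeast isolate S. cerevisiae YJM 789 seeded 1000 cells per well; test concentration not given here.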 The settings on record: S. cerevisiae YJM789 growth, higher = more signal, called active from +8 up or from −8 down.
Assay [3] in a line: fission yeast growth modulation, primary screen, strain 972, OD600, 24 h, no modulator (AID 1090).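 Further: basal condition with compound alone and no growth modifier present; test concentration not given here.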 The settings on record: S. pombe 972 growth, higher = more signal, called active from +8 up or from −8 down.
Assay [4] is described as follows: S. cerevisiae growth modulation with rapamycin, primary screen, strain BY4716, OD600, 96 h (AID 1091). Further: test concentration not given here. As to conditions: higher = more signal, called active from +8 up or from −8 down.
Assay [5] deals with Torsin-1A-interacting protein 2 (Homo sapiens) (UniProt Q8NFQ8). Briefly: LULL1 binders on small-molecule microarray, primary screen, cell lysate, human LULL1 lysate, 635/667 nm fluorescence (AID 1092).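 Further: probe is lysate of COS7 cells overexpressing human LULL1; score merges per-feature 667 nm fluorescence with signal-to-noise.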 As to conditions: hLULL1 lysate binding, 635 nm fluorescence, higher = more signal.
A short description of assay [6]: E. coli growth modulation, two-sided OD650, primary screen, E. coli filamentation project, strain DRC41, 24 h (AID 1093).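 Further: MC1000 strain lacking acrAB efflux and sulA so SOS filamentation is blocked; test concentration not given here.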 The settings on record: OD650, 24 h, higher = more signal, called active from +8 up or from −8 down.
Assay [7] in a line: small-molecule microarray binders of probe aLefty2, primary screen, biochemical, biotinylated probe, 635/667 nm fluorescence (AID 1094).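 Further: score merges spot fluorescence near 667 nm with spot signal-to-noise ratio.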 As to conditions: higher = more signal.
Assay [8] concerns Noggin (protein binding on small-molecule microarray). Briefly: Noggin binders on small-molecule microarray, primary screen, biochemical, 635/667 nm fluorescence (AID 1095).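 Further: score merges 667 nm feature fluorescence with signal to noise over triplicate slides.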 As to conditions: 635 nm fluorescence, higher = more signal.
In assay [9] the target is Neurogenic locus notch homolog protein 3 (Homo sapiens) (UniProt Q9UM47). Briefly: NOTCH3 binders on small-molecule microarray, primary screen, biochemical, 635/667 nm fluorescence (AID 1096). The settings on record: NOTCH3 binding, 635 nm fluorescence, higher = more signal.
Assay [10] is described as follows: small-molecule microarray binders of probe aEGFR, primary screen, biochemical, biotinylated probe, 635/667 nm fluorescence (AID 1097).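 Further: probe is a biotinylated anti-EGFR antibody binding compounds printed on slides; score combines fluorescence near 667 nm and signal to noise of each spot.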 As to conditions: higher = more signal.
The test system of assay [11] is Plasmodium falciparum Sir2 (PF13_0152, Sir2A). Nature of the assay: pfSir2 binders on small-molecule microarrays, primary screen, biochemical, small-molecule microarray, 635 nm fluorescence (AID 1098).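 Further: score merges spot fluorescence intensity with its signal-to-noise ratio.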 The settings on record: small-molecule microarray binding, fluorescence 635 nm; higher = more signal.
Assay [12] can be described thus: small-molecule microarray binders of probe aDKK1, primary screen, biochemical, biotinylated probe, 635/667 nm fluorescence (AID 1099).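 Further: score merges 667nm spot fluorescence with signal to noise across triplicate slides; reference of the scale not given here.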 As to conditions: higher = more signal.
Assay [13] in a line: small-molecule microarray binders of probe aCHRDL2, primary screen, biochemical, biotinylated probe, 635/667 nm fluorescence (AID 1100). The settings on record: higher = more signal.
The nature of assay [14]: splicing luciferase reporter signal modulators, primary screen, spliceosome inhibition project, cell-based, HEK293, splice +/- reporter (AID 1101).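 Further: HEK293 cells carrying a splicing-competent luciferase reporter gene; test concentration not given here.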 The settings on record: luminescence, 24 h, higher = more signal, called active from +8 up or from −8 down.
The target in assay [15] is Fibroblast growth factor 10 (Homo sapiens) (UniProt O15520). Nature of the assay: FGF10 binders on small-molecule microarrays, primary screen, biochemical, small-molecule microarray, 635 nm fluorescence (AID 1102). As to conditions: FGF10 binding, fluorescence 635 nm, higher = more signal.
The test system of assay [16] is glycogen synthase kinase-3 (GSK3A per assay name; protocol says GSK3B). Nature of the assay: GSK3 binders on small-molecule microarrays, primary screen, biochemical, small-molecule microarray, 635 nm fluorescence, GSK3A (AID 1103). Further: the record names both GSK3A and GSK3B. As to conditions: small-molecule microarray binding, fluorescence 635 nm; higher = more signal.
The target of assay [17] is Epidermal growth factor receptor (Homo sapiens) (UniProt P00533). Briefly: EGFR binders on small-molecule microarrays, primary screen, biochemical, small-molecule microarray, 635 nm fluorescence (AID 1104).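 Further: score merges 667 nm emission intensity with spot signal to noise over triplicate slides.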 The settings on record: EGFR binding, higher = more signal.
Assay [18] concerns the target Follistatin-related protein 3 (Homo sapiens) (UniProt O95633). Briefly: FSTL3 binders on small-molecule microarrays, primary screen, biochemical, small-molecule microarray, 635 nm fluorescence (AID 1105).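 Further: score merges emission near 667 nm and signal to noise per printed spot across three slides.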 As to conditions: FSTL3 binding, higher = more signal.
Assay [19] deals with Dickkopf-related protein 1 (Homo sapiens) (UniProt O94907). Briefly: DKK1 binders on small-molecule microarrays, primary screen, biochemical, small-molecule microarray, 635 nm fluorescence scan (AID 1106).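 Further: score merges emission near 667 nm with signal to noise over three replicate slides.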 The settings on record: DKK1 binding, higher = more signal.
The subject of assay [20] is Inhibin beta A chain (activin A). Briefly: INHBA (activin A) binders on microarrays, primary screen, biochemical, small-molecule microarray, 635 nm fluorescence scan (AID 1107).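 Further: mouse activin A protein probed at 4.33 µg/mL on printed slides; score merges bound-protein fluorescence near 667 nm with spot signal-to-noise.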 As to conditions: small-molecule microarray binding, higher = more signal.

Activity calls are given as the source filed them.

Sequence of Neurogenic locus notch homolog protein 3 (Homo sapiens) (Q9UM47 whole entry, looked up): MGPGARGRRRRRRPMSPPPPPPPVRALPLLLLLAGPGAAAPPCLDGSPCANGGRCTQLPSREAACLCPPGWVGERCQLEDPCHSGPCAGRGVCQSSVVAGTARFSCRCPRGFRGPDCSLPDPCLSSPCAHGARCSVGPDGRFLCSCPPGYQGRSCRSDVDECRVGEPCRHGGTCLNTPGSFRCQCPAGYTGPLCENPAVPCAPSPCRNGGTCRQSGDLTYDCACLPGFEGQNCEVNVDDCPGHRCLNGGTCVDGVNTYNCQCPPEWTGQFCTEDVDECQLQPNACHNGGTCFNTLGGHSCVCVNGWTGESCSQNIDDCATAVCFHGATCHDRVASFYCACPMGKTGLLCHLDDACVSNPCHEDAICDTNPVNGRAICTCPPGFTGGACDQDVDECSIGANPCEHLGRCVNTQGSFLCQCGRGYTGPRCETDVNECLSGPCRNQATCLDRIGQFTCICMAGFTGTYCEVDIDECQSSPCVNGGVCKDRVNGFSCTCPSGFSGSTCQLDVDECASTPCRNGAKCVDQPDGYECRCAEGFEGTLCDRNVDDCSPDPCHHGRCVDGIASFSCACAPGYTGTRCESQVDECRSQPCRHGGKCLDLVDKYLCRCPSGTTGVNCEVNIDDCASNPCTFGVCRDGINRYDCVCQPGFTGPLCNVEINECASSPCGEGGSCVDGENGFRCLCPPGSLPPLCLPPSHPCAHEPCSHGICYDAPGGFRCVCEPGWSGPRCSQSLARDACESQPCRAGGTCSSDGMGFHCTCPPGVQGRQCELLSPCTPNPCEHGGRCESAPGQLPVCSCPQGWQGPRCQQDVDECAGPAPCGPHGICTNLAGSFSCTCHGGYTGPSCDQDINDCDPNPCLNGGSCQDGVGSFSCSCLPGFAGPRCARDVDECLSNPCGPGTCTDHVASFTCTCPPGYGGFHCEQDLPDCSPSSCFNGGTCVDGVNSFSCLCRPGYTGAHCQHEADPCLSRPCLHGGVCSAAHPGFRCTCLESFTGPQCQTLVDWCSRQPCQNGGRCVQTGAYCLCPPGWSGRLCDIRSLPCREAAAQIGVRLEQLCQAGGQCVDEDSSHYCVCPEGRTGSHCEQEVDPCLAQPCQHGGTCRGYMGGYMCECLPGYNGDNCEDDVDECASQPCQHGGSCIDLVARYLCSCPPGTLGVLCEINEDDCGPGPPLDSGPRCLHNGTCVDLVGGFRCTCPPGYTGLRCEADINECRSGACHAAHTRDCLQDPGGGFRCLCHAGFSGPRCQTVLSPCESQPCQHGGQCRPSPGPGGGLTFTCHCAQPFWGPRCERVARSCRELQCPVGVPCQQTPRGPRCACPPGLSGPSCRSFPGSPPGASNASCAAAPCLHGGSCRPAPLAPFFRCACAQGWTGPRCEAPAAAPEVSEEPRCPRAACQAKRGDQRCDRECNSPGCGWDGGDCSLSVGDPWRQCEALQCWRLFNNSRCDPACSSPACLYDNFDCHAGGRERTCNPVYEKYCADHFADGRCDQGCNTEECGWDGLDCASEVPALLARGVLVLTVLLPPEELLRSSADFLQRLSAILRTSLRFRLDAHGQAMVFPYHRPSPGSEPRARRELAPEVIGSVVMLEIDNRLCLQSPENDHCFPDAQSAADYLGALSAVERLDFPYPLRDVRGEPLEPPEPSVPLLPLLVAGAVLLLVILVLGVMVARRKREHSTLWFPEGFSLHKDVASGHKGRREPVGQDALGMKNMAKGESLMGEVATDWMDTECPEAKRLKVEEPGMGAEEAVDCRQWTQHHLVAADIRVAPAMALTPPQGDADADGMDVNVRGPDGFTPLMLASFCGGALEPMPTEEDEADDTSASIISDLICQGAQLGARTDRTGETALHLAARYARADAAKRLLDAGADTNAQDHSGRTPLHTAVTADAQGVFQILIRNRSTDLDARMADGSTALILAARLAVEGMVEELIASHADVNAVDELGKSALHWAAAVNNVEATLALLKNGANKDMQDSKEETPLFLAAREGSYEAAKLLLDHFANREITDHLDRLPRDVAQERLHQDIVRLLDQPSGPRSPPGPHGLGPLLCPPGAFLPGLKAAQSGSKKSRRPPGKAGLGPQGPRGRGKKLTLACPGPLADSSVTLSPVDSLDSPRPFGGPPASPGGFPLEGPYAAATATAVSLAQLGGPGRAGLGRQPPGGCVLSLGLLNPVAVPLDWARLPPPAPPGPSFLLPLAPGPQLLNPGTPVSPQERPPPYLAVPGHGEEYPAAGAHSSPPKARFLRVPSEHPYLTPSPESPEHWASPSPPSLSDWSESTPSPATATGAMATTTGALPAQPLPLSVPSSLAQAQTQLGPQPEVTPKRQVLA
Sequence of Torsin-1A-interacting protein 2 (Homo sapiens) (Q8NFQ8 whole entry, looked up): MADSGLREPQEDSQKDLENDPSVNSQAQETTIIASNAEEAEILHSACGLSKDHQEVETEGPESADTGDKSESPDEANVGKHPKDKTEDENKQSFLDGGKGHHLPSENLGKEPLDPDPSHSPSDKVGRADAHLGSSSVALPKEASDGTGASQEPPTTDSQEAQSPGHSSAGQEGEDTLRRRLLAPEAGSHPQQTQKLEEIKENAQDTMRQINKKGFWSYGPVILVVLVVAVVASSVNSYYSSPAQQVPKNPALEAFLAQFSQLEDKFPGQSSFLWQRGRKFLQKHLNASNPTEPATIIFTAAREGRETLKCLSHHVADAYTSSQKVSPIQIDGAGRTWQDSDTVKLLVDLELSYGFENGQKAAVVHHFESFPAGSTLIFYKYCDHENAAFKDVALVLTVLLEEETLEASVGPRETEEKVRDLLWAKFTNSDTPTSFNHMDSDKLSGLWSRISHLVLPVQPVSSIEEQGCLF
Sequence of Follistatin-related protein 3 (Homo sapiens) (O95633 whole entry, looked up): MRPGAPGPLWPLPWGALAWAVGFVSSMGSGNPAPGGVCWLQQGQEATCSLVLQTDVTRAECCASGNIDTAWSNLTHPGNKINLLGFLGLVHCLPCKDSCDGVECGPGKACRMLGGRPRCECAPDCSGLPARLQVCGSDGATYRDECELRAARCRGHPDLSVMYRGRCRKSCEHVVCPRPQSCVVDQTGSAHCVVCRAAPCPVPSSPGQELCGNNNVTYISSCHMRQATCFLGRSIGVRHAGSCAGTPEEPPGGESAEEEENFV
Sequence of Fibroblast growth factor 10 (Homo sapiens) (O15520 whole entry, looked up): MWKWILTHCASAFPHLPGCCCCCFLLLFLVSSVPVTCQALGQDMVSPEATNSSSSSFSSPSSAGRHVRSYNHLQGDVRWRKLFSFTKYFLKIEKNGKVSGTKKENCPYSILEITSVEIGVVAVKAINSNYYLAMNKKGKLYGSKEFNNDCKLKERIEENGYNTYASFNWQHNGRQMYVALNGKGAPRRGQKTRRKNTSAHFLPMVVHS
Sequence of Epidermal growth factor receptor (Homo sapiens) (P00533 whole entry, looked up): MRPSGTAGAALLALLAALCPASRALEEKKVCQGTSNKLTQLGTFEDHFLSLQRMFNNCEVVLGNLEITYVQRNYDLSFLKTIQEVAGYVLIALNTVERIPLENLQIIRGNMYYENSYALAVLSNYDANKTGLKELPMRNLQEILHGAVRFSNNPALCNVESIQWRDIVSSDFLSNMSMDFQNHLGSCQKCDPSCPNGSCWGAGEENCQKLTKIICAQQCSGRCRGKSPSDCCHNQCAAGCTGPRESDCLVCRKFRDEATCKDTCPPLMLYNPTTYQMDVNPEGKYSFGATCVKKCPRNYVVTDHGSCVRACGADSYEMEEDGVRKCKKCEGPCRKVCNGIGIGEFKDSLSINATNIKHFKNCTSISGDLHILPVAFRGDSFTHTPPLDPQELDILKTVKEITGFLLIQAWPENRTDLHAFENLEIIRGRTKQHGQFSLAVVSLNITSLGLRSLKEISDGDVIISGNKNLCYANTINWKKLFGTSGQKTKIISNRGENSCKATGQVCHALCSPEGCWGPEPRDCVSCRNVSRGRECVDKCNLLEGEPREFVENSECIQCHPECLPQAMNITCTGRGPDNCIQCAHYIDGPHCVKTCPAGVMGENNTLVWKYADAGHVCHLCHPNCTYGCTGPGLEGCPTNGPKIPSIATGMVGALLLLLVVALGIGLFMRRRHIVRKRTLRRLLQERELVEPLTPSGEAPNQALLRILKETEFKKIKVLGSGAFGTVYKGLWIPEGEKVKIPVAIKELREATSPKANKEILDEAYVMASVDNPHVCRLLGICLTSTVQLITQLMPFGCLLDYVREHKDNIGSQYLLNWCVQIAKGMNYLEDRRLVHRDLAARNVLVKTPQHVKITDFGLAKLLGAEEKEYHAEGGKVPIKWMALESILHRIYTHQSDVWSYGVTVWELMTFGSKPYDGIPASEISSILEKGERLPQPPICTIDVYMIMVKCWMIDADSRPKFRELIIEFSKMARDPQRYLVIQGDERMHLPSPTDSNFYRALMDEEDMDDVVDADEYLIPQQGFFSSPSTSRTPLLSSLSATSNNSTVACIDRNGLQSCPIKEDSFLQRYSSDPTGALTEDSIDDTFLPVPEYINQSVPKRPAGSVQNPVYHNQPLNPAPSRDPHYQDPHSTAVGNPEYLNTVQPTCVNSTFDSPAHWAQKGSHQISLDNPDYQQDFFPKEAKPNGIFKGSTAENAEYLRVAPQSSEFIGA
Sequence of Dickkopf-related protein 1 (Homo sapiens) (O94907 whole entry, looked up): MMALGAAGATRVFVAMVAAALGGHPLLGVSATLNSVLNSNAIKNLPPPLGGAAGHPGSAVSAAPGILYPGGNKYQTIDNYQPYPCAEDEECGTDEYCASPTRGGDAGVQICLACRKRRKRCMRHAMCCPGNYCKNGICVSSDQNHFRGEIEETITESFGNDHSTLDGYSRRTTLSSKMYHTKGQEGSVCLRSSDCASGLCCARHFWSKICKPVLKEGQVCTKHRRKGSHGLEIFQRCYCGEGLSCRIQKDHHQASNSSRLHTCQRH

As for `CC1(C)OCC(C(O)C2=CCCCC2=O)CO1` (stereo not given), the composite z-score is 1.56 in assay [1]; 0.231 in assay [5]; -0.0478 in assay [7]; 0.986 in [8]; 1.06 in [9]; 0.0688 in [10]. Also, the composite z-score in [11] was 1.04; in assay [12], -0.137; in [13], -0.704; in assay [15] it was 0.694; in assay [16] it was 0.999; in [17] it was 0.625. For the same molecule, the figures for the composite z-score in assay [18], in assay [19] and in assay [20] were 0.859, 0.717 and 1.6, respectively. The z-score in [2] was 0.209 (inactive); in assay [3], -0.0255 (inactive); in assay [4], 0.856 (inactive); in [6] it was -0.449 (inactive); in [14], 0.733 (inactive).
Regarding `O=C1c2ccccc2[C@@]2(Cc3ccccc3N(C3CC3)C2=O)[C@H](c2ccc(CO)cc2)N1Cc1ccccc1C(F)(F)F`, the composite z-score in assay [1] was 0.51; in assay [5], 1.83; in [7], 0.104; in assay [8], -1.31; in assay [9] it was -0.0714; in assay [10], -0.171. Further, the composite z-score in [11] is -0.0922; in assay [12], 0.261; in [13] it was 0.281; in assay [15] it was -0.837; in assay [16] it was -0.433; in assay [17] it was -0.942. The composite z-score in assay [18] is -0.672; in assay [19], -1.2; in [20], 0.394. The z-score in assay [2] is -0.104 (inactive); in [3], -0.995 (inactive); in [4], -1.47 (inactive); in assay [6] it was -2.03 (inactive); in assay [14], -0.628 (inactive).
For `CCOC(=O)C1=CC[C@H]2C(=O)N(CC)C(=O)[C@@H]12`, the composite z-score is 0.863 in assay [1]; 1.08 in assay [5]; -0.181 in assay [7]; 0.344 in assay [8]; 1 in [9]; 0.125 in [10]. The composite z-score in assay [11] is 0.762; in [12], -0.146; in assay [13], -0.242; in assay [15] it was 1.07; in assay [16] it was 0.947; in assay [17] it was 0.0746. For the same molecule, the composite z-score in [18] stood at 0.933; in assay [19] it was 0.0851; in [20] it was 0.666. In addition, the z-score in assay [2] was -0.348 (inactive); in [3] it was 1.77 (inactive); in assay [4] it was 0.816 (inactive); in [6], -0.233 (inactive); in assay [14], -0.253 (inactive).
As to `CO[C@H]1COC(=O)[C@H](C)NC(=O)[C@@H](C)COC(=O)CC=C[C@@H]1C`, the composite z-score is 0.748 in assay [1]; -0.498 in [5]; -0.103 in assay [7]; 0.3 in assay [8]; 0.674 in assay [9]; -0.02 in [10]. Besides, the composite z-score is 1.38 in assay [11]; -0.369 in assay [12]; -0.786 in assay [13]; 0.63 in assay [15]; 0.857 in assay [16]; 0.767 in assay [17]. In addition, the values for the composite z-score in assay [18], in [19] and in [20] were 0.0078, 0.829 and -0.249, respectively. In addition, the z-score in [2] was -0.156 (inactive); in [3] it was 0.473 (inactive); in assay [4], -0.564 (inactive); in assay [6], 0.2 (inactive); in [14], -0.794 (inactive).
`Cc1cc(C)c(-c2cc([C@H](C)ON=C3[C@H]4CCn5c(=O)n(-c6ccccc6)c(=O)n5[C@H]4[C@H](O)[C@@H]4O[C@H]34)on2)c(C)c1`: the composite z-score is 0.432 in assay [1]; 1.83 in assay [5]; -0.133 in assay [7]; 0.627 in assay [8]; 0.766 in assay [9]; -0.0978 in assay [10]. The composite z-score in [11] is 0.167; in assay [12] it was -0.255; in assay [13] it was -0.48; in assay [15], 0.501; in assay [16], 0.253; in assay [17], 0.377. In addition, the composite z-score in assay [18] was 0.801; in assay [19], 0.88; in assay [20], -0.0289. Besides, the z-score in assay [2] was 0.566 (inactive); in [3], -1.84 (inactive); in assay [4], 0.0884 (inactive); in assay [6], 0.771 (inactive); in [14], 2.01 (inactive).

Source of the values: PubChem BioAssay.
